Bioassay records (PubChem)
p53 reactivator = re-activators of mutant p53. H1299 p53-A138V BP100-luciferase reporter, luminescence, 24 h. Potency, µM (highest dose often 92.2 µM), inactives show top-dose activity change, positive = activation, actives largely listed as activators. 320,000 tested, 0.063% active. AID 504706; note: % of control where 0% means no effect; nearly all actives have a fitted effect of over 45% in size
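p53-null H1299 cells stably carrying temperature-sensitive p53-A138V and a BP100-luciferase reporter were pinned with compounds (4-point, 1:5 series) and held 24 hrs at 37 deg C. Luminescence was read 10 min after detection reagent.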
FLuc counter = inhibits or activates purified firefly luciferase, miR-21 counter-screen; purified FLuc, Km substrates, luminescence inhibition; Potency, µM (titrated, usually from 57.5 µM), for the others: at the highest dose activity change, negative = inhibition, hits mostly inhibitors; 360,000 tested, 6.9% active;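 note: plate controls were vehicle for no effect and reference inhibitor for full effect; nearly all actives have a fitted effect of over 55% in size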
Target sequence (P08659 whole entry, looked up): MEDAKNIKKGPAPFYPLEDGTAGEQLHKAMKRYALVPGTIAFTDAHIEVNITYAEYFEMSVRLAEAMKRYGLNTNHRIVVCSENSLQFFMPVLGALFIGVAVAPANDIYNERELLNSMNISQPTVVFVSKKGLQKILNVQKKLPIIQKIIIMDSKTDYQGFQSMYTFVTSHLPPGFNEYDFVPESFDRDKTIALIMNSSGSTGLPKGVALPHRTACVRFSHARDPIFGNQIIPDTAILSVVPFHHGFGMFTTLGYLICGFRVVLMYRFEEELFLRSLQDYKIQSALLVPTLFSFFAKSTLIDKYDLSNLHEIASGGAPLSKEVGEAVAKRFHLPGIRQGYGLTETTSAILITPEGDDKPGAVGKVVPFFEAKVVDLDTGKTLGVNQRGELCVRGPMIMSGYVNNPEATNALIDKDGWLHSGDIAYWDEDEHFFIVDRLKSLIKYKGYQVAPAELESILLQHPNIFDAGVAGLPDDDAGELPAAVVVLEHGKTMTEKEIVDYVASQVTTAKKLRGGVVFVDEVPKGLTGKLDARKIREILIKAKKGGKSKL
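Purified P. pyralis luciferase (10nM final) with 10uM D-luciferin and 10uM ATP (Km levels) in 50mM Tris acetate pH 7.5, 10mM Mg acetate, 0.01% Tween-20, 0.05% BSA; qHTS 6-point titration, ~60 µM downward; luminescence read.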
Rab9 promoter act = Rab9 promoter activation. Huh7 Rab9 promoter-luciferase reporter, luminescence, 24 h. Potency, µM (top dose mostly 9.22 µM), for inactives: top-dose activation, negative = inhibition, hits mostly activators. 320,000 tested, 2.8% active. AID 485297; note: % of control where 0% means no effect; nearly all actives have a fitted effect of over 60% in size
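Cells were plated at 1500 per well in reduced-serum medium with 10% FBS and left 2 h. Compound in DMSO was then added for 24 h at 37 °C. Reporter signal was read by luminescence after 10 min with luciferase detection reagent.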
NPC1 promoter act = NPC1 promoter activation; Huh7 NPC1 promoter luciferase reporter, 24 h; Potency, µM (doses to about 9.22 µM), for inactives: top-dose activation, hits mostly activators; 320,000 tested, 2.4% active; AID 485313; note: % of control where 0% means no effect; nearly all actives have a fitted effect of over 60% in size
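In 1536-well qHTS, Huh7 cells harboring an NPC1 promoter–luciferase construct received compound for 24 h; activation was quantified by luminescence following luciferase reagent addition.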
SMN2 splice up = SMN2 splice variant enhancement; HEK293 SMN2-luciferase splicing reporter, luminescence, 30-36 h; Potency, µM (titrated, usually from 46.1 µM), without a hit: top-dose activity change, positive = activation, most hits filed as activators; 210,000 tested, 2.8% active; note: % of control where 0% means no effect; nearly all actives have a fitted effect of over 55% in size
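HEK293 cells carry an SMN2 […]–luciferase reporter in which exon 7 inclusion puts luciferase in frame. Cells were plated 10-12 h before compound addition, then incubated 30-36 h at 37C. ONE-Glo luminescence was read; sodium butyrate at 4.5 mM final served as control.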
ELG1 genotoxic = genotoxicity induction in ELG1-luciferase HEK293T cells; HEK293T ELG1-luciferase reporter, luminescence, 16 h; Potency, µM (doses to about 46 µM), without a hit: at the top dose activity change, positive = activation, actives largely listed as activators; 330,000 tested, 1.3% active; note: % of control where 0% means no effect; nearly all actives have a fitted effect of over 60% in size
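Screening used a luciferase reporter fused to human ELG1 in HEK293T cells. Luminescence was read on a CCD plate imager after 16 hr exposure and 30 min ONE-Glo incubation.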
* marks the source's active call; other numbers are inactive results; ? = inconclusive; / = not tested or not shown; [ ] = another dose, or the depositor's remark. Rows were chosen to be rich in hits. Some 7.4% of all compounds tested hit in one or more screens of this group. Calls come from the whole dose curve; as a rule, active = well fitted curve in the direction sought with a large enough effect; inconclusive = small, poorly fitted or top-dose-only effect, or another doubt; inactive = no such curve, though single readings can be large; an effect the other way counts as inactive or inconclusive. Potency is the fitted concentration of half-maximal effect.

SMILES	p53 reactivator	FLuc counter	Rab9 promoter act	NPC1 promoter act	SMN2 splice up	ELG1 genotoxic
COCC(C)n1c(C)cc(C(=O)CSc2nnc(Nc3ccccc3F)s2)c1C (stereo not given)	-13.8%	16.9µM*	7.3%	-4.1%	-25.1%	-11.4%
Cc1ccc(-n2nc(CO)c(C(=O)NCCCc3ccccc3)n2)cc1C	/	5.36µM*	/	/	16.4%	/
COc1ccc(OC)c(NC(=O)c2ccc(OC3CSC3)cc2)c1	2.8%	10.7µM*	0.4%	-1.8%	-12.4%	23.2%
O=C(Nc1cccc(NC(=O)c2ccco2)c1)c1ccc2c(c1)OCCO2	-0.4%	9.53µM*	13.1%	3.6%	19.8%	-0.4%
CC(C)c1onc(C(=O)Nc2ccc3c(c2)OCO3)c1[N+](=O)[O-]	?	26.9µM*	0.4%	0.8%	/	?
C(=N\c1nc2ccccc2n1CCN1CCOCC1)/c1cccs1	-17.4%	?	-0.5%	-5.3%	-4.0%	-0.4%
O=C(Nc1ccc(S(=O)(=O)N2CCCCC2c2cccnc2)cc1)c1ccc(Br)cc1 (stereo not given)	/	6.2%	/	/	/	/
Cc1ccccc1CSc1nc2ccsc2c(=O)n1CCC(C)C	/	-1.2%	/	/	/	/
O=C(c1cc(-c2ccc(Cl)cc2)on1)N1CCCCCC1	?	1.9µM*	1.12µM*	0.794µM*	/	4.61µM*
O=C(CN1C(=O)NC2(CCCCCC2)C1=O)c1ccc2c(c1)OCCO2	5.8%	9.53µM*	2.82µM*	2µM*	17.8µM*	4.11µM*
COCC(CN1CCN(C2=NS(=O)(=O)c3ccccc32)CC1)OC(=O)c1ccccc1 (stereo not given)	0.6%	0.3%	-3.4%	-7.8%	/	-3.0%
Cc1ccc(NC(=O)C2C(=O)N(CCO)C3(C)CC2c2ccccc2O3)cc1 (stereo not given)	?	-0.9%	19.1%	7.1%	?	9.6%
Cc1ccc(-c2cc(-c3nnc(SCC(=O)NC(C)C(C)C)n3N)c3ccccc3n2)cc1 (stereo not given)	4.0%	8.49µM*	-0.3%	0.1%	-3.5%	0.1%
COc1ccc(C2=NN(C(=O)CN3CCOCC3)C(c3nc4ccccc4[nH]3)C2)cc1 (stereo not given)	26.3%	15.1µM*	?	11.5%	?	?
O=C(NCCc1ccccn1)c1ccc2nc(Cc3ccccc3F)oc2c1	8.2%	10.7µM*	2µM*	2.82µM*	/	4.61µM*
O=C(CNC(=O)C1CCCCC1)OCC(=O)c1ccc(Br)cc1	/	1.69µM*	0.1%	1.3%	/	4.1%
COc1ccc(CCNC(=O)CCCn2c(=O)c3ccccc3n(Cc3ccccc3C)c2=O)cc1OC	/	3.8%	/	/	2.7%	/
Cn1c(=O)c2c(SCc3ccccn3)nc(C3CC3)nc2n(C)c1=O	9.3%	-1.5%	12.6%	0.4%	28.5%	16.4µM*
COc1ccc(C(CNC(=O)c2cccc(S(=O)(=O)NCc3ccccc3)c2)N(C)C)cc1 (stereo not given)	?	-4.8%	0.5%	0.6%	/	4.2%
COc1ccc(-c2csc(NC(=O)CN3C(=O)CCC3=O)n2)c(OC)c1	-1.7%	?	-1.0%	-1.1%	16.6%	0.6%
CC(C)c1ccc(/C=N/NC(=O)CCNC(=O)c2ccccc2)cc1	16.2%	8.49µM*	?	?	/	23.4%
O=C(Nc1nc(-c2ccc(-c3ccccc3)cc2)cs1)C1CCCO1 (stereo not given)	17.9%	8.49µM*	-0.5%	7.2%	-26.9%	5.3%
O=C(c1ccncc1)N1N=C(c2ccc(Cl)cc2)CC1c1ccccc1O (stereo not given)	?	16.9µM*	24.2%	1.4%	/	?
O=C(Nc1ccc(Br)cc1)C(c1ccccc1)c1ccccc1	-4.7%	-1.9%	0.6%	-3.0%	-8.9%	-3.5%
COc1ccc(C(CC(=O)Nc2nccs2)n2cccc2)cc1 (stereo not given)	?	6.01µM*	3.16µM*	2.82µM*	10µM*	12.4%
SMILES	p53 reactivator	FLuc counter	Rab9 promoter act	NPC1 promoter act	SMN2 splice up	ELG1 genotoxic
CSc1ccc(CN(C)C(=O)c2cc(=O)c3ccccc3o2)cc1	-2.2%	-2.3%	0.7%	-1.6%	/	-9.2%
CCc1ccc(NC(=O)c2ccccc2Br)cc1	25.1%	10.7µM*	2µM*	1.41µM*	12.6µM*	-12.5%
Nc1ccccc1C(=O)N1CCc2ccccc21	?	19µM*	?	?	/	10.6%
Cc1ccnc(NC(=O)CNC(=O)c2ccc(C)s2)c1	?	?	-12.1%	14.7%	/	?
COc1ccc2nc(NC(=O)c3cc(C)oc3C)sc2c1	27.9%	1.35µM*	2.82µM*	?	15.8µM*	?
CCCc1nn2c(=O)cc(COC(=O)c3cccs3)nc2s1	/	26.9µM*	/	/	/	/
Cc1cc(NC(=O)/C=C/c2ccc(F)cc2)n(-c2nc3ccccc3[nH]2)n1	19.7%	?	29.3%	?	1.3%	16.3%
COc1cccc(-c2cc(C(=O)NCc3ccc(F)cc3)no2)c1	/	-11.9%	/	/	-2.7%	/
COc1cccc(NC(=O)CSc2nc(-c3ccccc3Cl)nc3c2Cc2c(CO)cnc(C)c2O3)c1	/	-0.5%	/	/	/	/
O=C(Nc1ccccc1)c1ccc(-c2ccccc2C(F)(F)F)o1	?	16.9µM*	19.3%	20.7%	15.6%	16.1%
CCOC(=S)SCc1cn2ccc(C)cc2n1	21.2%	23.9µM*	-0.4%	-3.6%	-31.4%	0.1%
COc1ccc(NC(=O)NCc2ccc(Cl)cc2)cc1	13.4%	-1.2%	1.7%	-5.9%	/	15.1%
C/C(=N\NC(=O)c1ccccc1O)c1ccc(Br)s1	?	3.79µM*	?	?	1.58µM*	4.9%
COCCNc1oc(-c2ccc(C)cc2)nc1C#N	29.1%	12µM*	3.55µM*	?	10µM*	5.62µM*
CC(C)(C)c1ccc(Cn2nnc3c(=O)[nH]c(C4CCN(C(=O)c5ccco5)CC4)nc32)cc1	-12.5%	0.2%	-0.8%	-0.6%	/	-1.9%
O=C(CCc1ccccc1)N1CCc2c([nH]c3ccccc23)C1c1ccc(F)cc1 (stereo not given)	/	-3.8%	/	/	/	/
O=C1c2ccccc2C(=O)N1CCCc1c[nH]c2ccccc12	?	-17.7%	18.1%	2.9%	-0.3%	-2.3%
C=CCn1c(=O)c(C(=O)NC(C)c2ccccc2)c(O)c2ccccc21 (stereo not given)	/	0.2%	-0.4%	-1.2%	/	-1.3%
O=C(Cn1ncc2ccsc2c1=O)N1CCN(c2ccc(F)cc2)CC1	/	1.4%	/	/	-17.0%	/
O=C(COC(=O)/C=C/c1ccccc1[N+](=O)[O-])Nc1ccc2[nH]c(=O)[nH]c2c1	1.3%	/	/	/	/	-3.1%
CC(C)(C)c1ccc(OCc2ccc(C(=O)Nc3cccnc3)o2)cc1	12.8%	15.1µM*	0.355µM*	0.447µM*	/	?
COc1ccc(C(=O)Oc2ccc(C(=S)N3CCOCC3)cc2)cc1	16.3%	21.3µM*	-3.9%	-3.1%	/	0.2%
O=C(COC(=O)c1ccc(O)cc1O)Nc1ccc2c(c1)OCCO2	?	15.1µM*	-1.6%	-0.2%	/	?
CC(C)c1ccccc1NC(=O)C(Cc1c[nH]c2ccccc12)NC(=O)OC(C)(C)C (stereo not given)	/	2.6%	/	/	17.9%	/
CCC(C)n1c(=N)c(C(=O)NC2CCCCC2)cc2c(=O)n3cc(C)ccc3nc21 (stereo not given)	/	-4.5%	/	/	-7.5%	/
COCCC(=O)N1CCC(Oc2ccc(C(=O)NC(C)CCn3cccn3)cc2)CC1 (stereo not given)	-2.8%	6.5%	1.0%	1.8%	/	6.4%
C=CCn1cccc(C(=O)Nc2cc(OC)ccc2OC)c1=O	1.0%	-5.4%	21.3%	13.9%	-2.6%	0.0%
COc1cccc(C(=O)Nc2ccccc2NC(=O)c2cccc(OC)c2)c1	-10.0%	-6.7%	-1.8%	-4.0%	/	-7.2%
